Shown are actives, neighbours in structure and some others; about 4.6% of the full set was active somewhere.
D1 PAM: human D1 dopamine receptor positive modulation; P21728; HEK293 TREx D1 cells, calcium flux, dopamine EC20 potentiation; potentiation, % at 10 µM; 0.036% of 360,000 active; AID 504651; in the data active = potentiation above about 30%
D1 agonist: agonists of human D1 dopamine receptor; HEK293 T-REx D1 cells, calcium flux, agonist mode; activation, % at 2 µM; 1% of 360,000 active
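Agonism was scored from calcium flux recorded over 180 s (1 read/s) after pintool compound addition, following a 10-cycle baseline. Cells were inducible force-coupled HEK293 TREx D1, plated overnight at 30 C and loaded with no-wash calcium dye.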
TRHR PAM: allosteric enhancers of human TRH receptor; TRHR cells, fluo-8 calcium fluorescence, EC20 TRH enhancement; enhancement, % at 2 µM; 0.66% of 360,000 active; AID 493056; in the data active = enhancement above about 30%
Target sequence (P34981 whole entry, looked up): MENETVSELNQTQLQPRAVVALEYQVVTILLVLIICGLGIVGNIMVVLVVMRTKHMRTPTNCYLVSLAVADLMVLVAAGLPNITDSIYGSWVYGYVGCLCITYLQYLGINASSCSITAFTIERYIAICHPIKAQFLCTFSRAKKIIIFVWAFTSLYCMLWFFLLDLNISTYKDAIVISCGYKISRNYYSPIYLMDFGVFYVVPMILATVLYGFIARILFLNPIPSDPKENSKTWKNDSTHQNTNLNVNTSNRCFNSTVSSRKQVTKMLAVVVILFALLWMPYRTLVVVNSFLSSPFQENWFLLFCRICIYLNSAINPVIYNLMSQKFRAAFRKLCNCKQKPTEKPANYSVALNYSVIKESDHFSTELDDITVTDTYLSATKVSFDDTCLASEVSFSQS
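TRHR-expressing cells loaded with fluo-8 calcium dye were read kinetically (ex 480/em 530) during compound addition, then stimulated with an EC20 of TRH (10 nM final). Enhancement of the Gq-mediated intracellular calcium response was scored.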
TRHR agonist: activates the human TRH receptor | TRHR cells, calcium flux fluo-8, FDSS agonist mode | activation, % at 2 µM | 0.18% of 360,000 active | AID 493084
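TRHR-expressing cells, plated overnight in medium with 10% serum, were loaded with fluo-8 calcium dye at room temperature. After a 10 s baseline, library compound was pin-added and calcium release was recorded kinetically (ex 480/em 530) as agonist response.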
D1 antagonist: human D1 dopamine receptor antagonism | P21728 | HEK293 TREx D1 cells, calcium flux, dopamine EC80; active compounds read low | activity change, negative = inhibition, % at 10 µM | 3.2% of 360,000 active | AID 504652; in the data active = activity change below about -30%
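HEK293 T-REx cells expressing inducible, force-coupled D1 receptor; no-wash Ca dye, 30–90 min RT. Cmpd → 180 s read at 1 Hz → EC80 DA → 180 s read.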
Each line names hits and unclear results; the compound was inactive in the other large screens; ! = not confirmed by another sample. Cut-off read from the data, not from the text of the source, unless noted: active = activation above about 30%; inactive = the rest.

Cc1c(CN2CCC(CO)(Cc3cccc(C(F)(F)F)c3)CC2)c2ccccc2n1C	D1 agonist 82
COc1cc(OC)c(C2=NOC(C(=O)Nc3ccc4c(c3)OCO4)C2)cc1Cl (stereo unspecified)	none
Cc1ccc(NC(=O)CCNS(=O)(=O)c2ccc3c(c2)c(=O)n(C)c(=O)n3C)cc1C	none
Cc1ccc(C(=O)OCC(=O)Nc2cc(S(=O)(=O)N3CCOCC3)ccc2C)cc1	none
O=C(Nc1ccc(N2CCN(C(=O)c3ccco3)CC2)cc1)c1ccccc1	D1 antagonist -56
Cc1nc(CS(=O)c2ccc(Cl)cc2)cc(NCc2ccc(Cl)cc2Cl)n1 (stereo unspecified)	none
CCN1CCN(c2nc(-c3ccccc3Cl)nc3ccccc23)CC1	none
Cn1c(C(=O)N2CCN(Cc3ccccc3)CC2)cc2c(=O)n(C)c3ccccc3c21	none (no result: D1 PAM)
CCOC(=O)c1c(NS(=O)(=O)c2cccc(OC)c2)sc2c1CCC2	D1 agonist 64
Cc1ccccc1OCC(=O)Nc1sc2c(c1C(=O)OC(C)C)CCCC2	D1 agonist 45
O=C1CN(C(=O)c2ccccc2Br)C(c2ccc(F)cc2)c2cc(F)ccc2N1 (stereo unspecified)	none
O=C1c2cc(S(=O)(=O)NCCCO)ccc2-c2ccc(S(=O)(=O)NCCCO)cc21	none
COc1ccc(CCNCc2ccc3c(c2)n(C)c(=O)n3C)cc1OC	none
CC(C)(C)c1ccc(-n2nc(C#N)c(Cl)cc2=O)cc1	D1 antagonist -40.8
COc1ccc(-c2cn(-c3ccccc3)c3[n+]2CCS3)cc1	D1 antagonist -53!
O=C(NC(NC(=O)c1ccccc1)c1cccc([N+](=O)[O-])c1)c1ccccc1	none
CC1=C/C(=C\C=C(C#N)C#N)N(C)c2ccccc21	D1 agonist 45, D1 antagonist -35
O=C(NC1=NCCS1)c1cccc(S(=O)(=O)N2CCOCC2)c1	TRHR PAM 32
O=C(Nc1ccc(Cl)cc1)c1ccc(-n2cccn2)c([N+](=O)[O-])c1	D1 antagonist -32.2
COc1ccc(N(C(C)C(=O)NCCSCc2cccc(Cl)c2)S(C)(=O)=O)cc1 (stereo unspecified)	none
COc1ccc(C(=O)NCc2ccc(Cl)c(Cl)c2)cc1OC	none
CCc1nc2ccccc2n1CCC(=O)O	none
COCCNC(=O)/C(C#N)=c1\s/c(=C\c2ccccc2OC(F)F)c(=O)n1Cc1ccccc1	TRHR agonist 103
O=c1c2sccc2n(Cc2cc(=O)n3ccccc3n2)c(=O)n1-c1cccc(C(F)(F)F)c1	none
O=C(Nc1cccc(S(=O)(=O)N2CCOCC2)c1)C1CC(=O)N(c2ccc3c(c2)OCCO3)C1 (stereo unspecified)	none
COC(=O)[C@H](Cc1ccccc1)NC(=O)c1cc(COc2c(F)cccc2F)on1	D1 agonist 31
Cc1ccc(CNC(=O)c2ccc3c(=O)c(O)c(-c4ccc(C)cc4)[nH]c3c2)cc1	D1 antagonist -41
CN1C(=S)N(c2cccnc2)C(=O)/C1=C\c1ccc(N(C)C)cc1	D1 agonist 91
CCC(=O)Nc1ccc(C(=O)Nc2ccc(Br)cc2F)cc1	TRHR PAM 40
CCCCOc1ccc(-c2c(C(=O)Nc3ccccc3)c(C)[nH]c(=S)c2C#N)cc1	none
CN(CCOc1ccc(Cl)c(Cl)c1)Cc1ccccc1	none
COc1ccccc1C(=O)NCCC(=O)NCCc1ccccc1	D1 antagonist -77
CCOC(=O)N1CCN(C(=O)CNS(=O)(=O)c2cccs2)CC1	none
COc1ccccc1C(=O)NNC(=O)c1ccc(NS(=O)(=O)c2cccs2)cc1	none
CCCCOCCCNC(=O)N[C@H](C(=O)OC)C(C)CC (stereo partly specified)	none
CCCCCCCNC(=O)C1(CC2CC(c3ccccc3)=NO2)CCNCC1 (stereo unspecified)	none
CCCCc1ccc(NC(=S)NCc2cccs2)cc1	D1 antagonist -32.1
COc1ccc(F)c(CN2CCC(CO)(Cc3cccc(C(F)(F)F)c3)CC2)c1	none
O=c1c2ccccc2ncn1-c1ccccc1[N+](=O)[O-]	none
O=C(Nc1ccc2c(c1)OCO2)c1cc2nc(C3CC3)cc(C(F)(F)F)n2n1	none
CCCCC(=O)Nc1cc(NC(=O)CCCC)cc(C(=O)O)c1	none
Cc1ccc(NC(=O)CSc2nnnn2-c2cccnc2)c(C)c1	none
CCOc1ccc(N(C)S(=O)(=O)c2ccc(C)c(C(=O)NCCc3ccc(OC)cc3)c2)cc1	none
Cc1ccc(NC(=S)NCc2cccs2)cc1	none
CCOc1ccc(NC(=O)CSc2oc(-c3ccc(C)cc3)nc2S(=O)(=O)c2ccc(C)cc2)cc1	D1 agonist 44
CSCSC1=C(C#N)C(c2ccc(Cl)cc2)C(C(C)=O)=C(C)N1 (stereo unspecified)	D1 antagonist -31
CCc1ccc2oc(C(=O)Nc3nonc3CC)c(C)c2c1	D1 antagonist -38!
O=C(c1ccco1)N1CCN(Cc2nnc(-c3cccc(Cl)c3)o2)CC1	none
COC(=O)c1ccccc1NC(=O)c1nc(S(=O)(=O)Cc2ccccc2F)ncc1Cl	none
O=C(Cc1cc(=O)[nH][nH]1)N/N=C/C(Cl)=C/c1ccccc1	D1 agonist 31!
CCc1ccc(NC(=O)CSc2nc(CSc3ccc(C)cc3)cc(=O)[nH]2)cc1	none
CCOc1ccc2c(c1)C(c1ccc(C)o1)=NNC(c1ccncc1)=N2	none
Cc1ccc(NC(=S)N(CCN(C)C)Cc2cccs2)cc1	D1 antagonist -36
CCOc1ccccc1OCC(=O)OCC(=O)NNC(=O)c1ccc([N+](=O)[O-])cc1	TRHR PAM 30.1
O=C(CSc1nccn1-c1ccc(Cl)cc1)Nc1ccc2c(c1)OCO2	D1 antagonist -49.3
CCOC(=O)C1(Cc2cccc(Cl)c2)CCCN(C(=O)c2cnn(CC)c2)C1 (stereo unspecified)	D1 antagonist -38
CCOC(=O)c1cc(OC(=O)c2cccnc2)n(-c2ccccc2)n1	D1 antagonist -39
CCOC(=O)COc1ccc(F)cc1C(=O)c1ccn2nc(-c3ccc(C)cc3)cc2n1	none
Cc1ccccc1NC(=O)CCC(=O)N/N=C/c1ccncc1	D1 antagonist -40
C=C[C@@](C)(O)CC[C@@H]1[C@@]2(C)CCCC(C)(C)[C@@H]2CC[C@@]1(C)O	D1 agonist 49
Cc1ccc(Oc2nccc(-c3ccc(Cl)cc3)n2)cc1	D1 antagonist -30
CC(=O)Nc1cccc(C(=O)NCc2ccc3c(c2)CCN3C(=O)c2ccccc2)c1	none

Screening data: PubChem BioAssay, National Center for Advancing Translational Sciences (NCATS)
